The whole screen tested about 310,000 compounds, of which about 3,600 (1.2%) were called active.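 Rule for the calls: active = ratio plate-corrected score three or more library SD toward inhibition, starting fluorescence score within five deviations; inactive = the rest.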 Many of the other results were omitted from the sample, so actives are more common in it than they were.
Each compound was assayed against Anoctamin-1 (Mus musculus) (UniProt Q8BHY3) (assay: blockers of mouse ANO1 Ca-activated Cl channel – cell-based, HTS, primary screen (AID 588511;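 for normalized B-score (activity score, 25-100; higher = stronger inhibition): score derived from kinetic fluorescence span divided by baseline fluorescence per well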)). Conditions: HEK293 TMEM16A/YFP iodide influx fluorescence, ionomycin; at 10 µM.
Anoctamin-1 (Mus musculus), sequence (Q8BHY3 whole entry, looked up): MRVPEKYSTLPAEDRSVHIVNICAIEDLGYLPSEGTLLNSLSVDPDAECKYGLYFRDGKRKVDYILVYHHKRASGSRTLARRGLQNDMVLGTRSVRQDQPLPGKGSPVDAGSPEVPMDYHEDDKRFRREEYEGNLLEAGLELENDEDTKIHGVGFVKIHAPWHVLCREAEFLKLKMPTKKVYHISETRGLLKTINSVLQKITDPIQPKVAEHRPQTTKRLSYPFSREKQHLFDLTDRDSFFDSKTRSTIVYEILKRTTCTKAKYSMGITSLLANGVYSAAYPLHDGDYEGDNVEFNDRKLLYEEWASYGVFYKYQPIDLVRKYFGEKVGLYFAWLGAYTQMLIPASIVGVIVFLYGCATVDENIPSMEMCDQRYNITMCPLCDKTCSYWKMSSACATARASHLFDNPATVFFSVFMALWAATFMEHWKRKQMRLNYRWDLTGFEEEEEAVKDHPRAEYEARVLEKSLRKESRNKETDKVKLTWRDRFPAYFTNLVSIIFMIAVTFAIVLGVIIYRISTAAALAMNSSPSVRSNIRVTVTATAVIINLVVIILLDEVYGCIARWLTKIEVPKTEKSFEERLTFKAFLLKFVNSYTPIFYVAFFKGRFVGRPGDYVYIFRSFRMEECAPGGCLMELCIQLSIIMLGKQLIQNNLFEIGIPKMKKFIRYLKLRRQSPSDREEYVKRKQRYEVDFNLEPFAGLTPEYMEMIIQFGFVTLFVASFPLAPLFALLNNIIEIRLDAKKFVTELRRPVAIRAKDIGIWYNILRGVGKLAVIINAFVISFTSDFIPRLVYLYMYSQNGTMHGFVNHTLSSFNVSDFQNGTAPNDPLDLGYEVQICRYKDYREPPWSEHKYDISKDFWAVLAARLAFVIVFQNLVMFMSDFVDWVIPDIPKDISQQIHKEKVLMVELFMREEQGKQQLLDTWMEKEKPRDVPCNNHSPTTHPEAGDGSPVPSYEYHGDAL

| Structure (SMILES) | normalized B-score (activity score, 25-100; higher = stronger inhibition) |
| --- | --- |
| O=C(Nc1nc2ccccc2s1)c1ccc2c(c1)OCO2 | inactive |
| COc1ccccc1CNS(=O)(=O)c1ccc2c(c1)NC(=O)CS2 | inactive |
| O=C(NNC(=S)NCc1ccco1)C(c1ccccc1)c1ccccc1 | inactive |
| O=C(NC(=S)Nc1ccc(Cl)c(C(=O)O)c1)c1cncc(Br)c1 | inactive |
| CC(=O)Nc1ccc(Sc2ccccc2C(=O)N2CCCC2)cn1 | inactive |
| Cc1ccnc(N2C(=O)c3ccccc3C2Nc2ccc3c(c2)OCCO3)c1 (centres undefined) | inactive |
| CN(C(=O)COC(=O)c1ccc(Br)o1)c1c(N)n(Cc2ccccc2)c(=O)[nH]c1=O | inactive |
| Oc1c(Cl)cc(Cl)c(Cl)c1Cc1c(O)c(Cl)cc(Cl)c1Cl | 100 (active) |
| Cc1ccc(-c2noc(CSc3nnc(-c4ccccc4)n3C)n2)cc1 | inactive |
| Cc1ccccc1-n1nnnc1SCCCC(=O)c1ccc(F)cc1 | 100 (active) |
| Cc1ccc(-c2nnc(CN3CCN(C)CC3)o2)cc1 | inactive |
| COc1ccccc1NC(=O)CCCc1c[nH]c2ccccc12 | inactive |
| Cc1ccc(CNS(=O)(=O)CCNC(=O)c2ccccc2)cc1 | inactive |
| Cc1cccc(CSc2nc3c(c(=O)n2C)SCC3)c1 | 25 (active) |
| COc1cccc(-c2nnc(NC(=O)c3ccc(S(=O)(=O)N(CC(C)C)CC(C)C)cc3)o2)c1 | 100 (active) |
| CCOC(=O)C1Nc2ccc(C(F)(F)F)cc2C2C=CCC12 (centres undefined) | inactive |
| COc1cc(C(=O)N(C)Cc2cccc(OC)c2OC)ccc1OCC(=O)Nc1cccc(C(F)(F)F)c1 | 100 (active) |
| Cc1cc(C)c(-c2c(O)c3ccccc3n(C)c2=O)c(C)c1 | inactive |
| O=S(=O)(c1ccccc1)N1CCc2ccccc21 | inactive |
| C[C@@H]1C[C@@H]2O[C@H]2/C=C\C=C\C(=O)Cc2c(Cl)c(O)cc(O)c2C(=O)O1 | inactive |
| CCCC(C)n1[nH]c(=O)c2c(C)cc(C)nc21 (centres undefined) | inactive |
| O=C(/C=C/c1ccco1)NC(=S)N1CCCCC1 | inactive |
| COc1cccc(C(O)c2nc3ccccc3n2C)c1 (centres undefined) | inactive |
| CCCCCCCCCCOC(=O)Cn1c(COc2cccc(OC)c2)[n+](C)c2ccccc21 | inactive |
| COc1ccc(SC[C@H](Cc2ccccc2)N2CCN(CCc3ccccc3)CCC2=O)cc1 | inactive |
| Cc1ccc(S(=O)(=O)NCc2csc(C)n2)c(C)c1 | inactive |
| CCOC(=O)C1=C(CN2CCc3ccccc32)NC(=O)NC1c1ccc(Cl)cc1 (centres undefined) | inactive |
| COc1ccc(CCNC(=O)c2ccccc2OCc2ccccc2)cc1 | inactive |
| CC(=O)c1cc(CN2CCC(C(=O)Nc3cccc(-c4cscn4)c3)CC2)cs1 | 25 (active) |
